Laboratory results taken from the supplement of paper PMC10849652.
The full data set covers some 7,900 targets. This sample favours those with a hit. About 0.6% of all pairs of compound and target were hits.

What was measured:
Assay in all cases: log2 fold change, soluble protein after heating vs DMSO (PISA); higher = thermal stabilisation; K562 cells, 10 uM, 30 min; active = over 0.2 and 3.5 SD of the protein, either way, in both replicates (recomputed)
[1] = compound: CC[C@@H]1C(=O)N(C)c2cnc(Nc3ccc(C(=O)NC4CCN(C)CC4)cc3OC)nc2N1C1CCCC1
How it was run: (§1)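 Aliquots of K562 cells (2×10^6 cells/mL) treated with 10 μM compound for 30 min were heated for 3 min over 48°C-58°C. After pooling and extraction in PBS with 0.5% NP-40 at 4°C, soluble protein from a 21,000xg, 90 min spin was quantified by TMTpro 16plex LC-MS/MS with channel sums equalised. Thermal stability is expressed against control samples, from duplicates, as a log2 fold change.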

[2] = compound: CC[C@@H]1C(=O)N(C)c2cnc(Nc3ccc(C(=O)N[C@H]4CC[C@H](N5CCN(CC6CC6)CC5)CC4)cc3OC)nc2N1C(C)C [volasertib]
How it was run: as §1

[3] = compound: CC[C@H](C)N1C=C(C2=C(C=C(C=C21)C3=CN=C(C=C3)N4CCNCC4)C(=O)NCC5=C(C=C(NC5=O)C)C)C
How it was run: as §1

[4] = compound: CC[C@H](C)[C@@H](C(=O)N[C@@H]([C@@H](C)O)C(=O)N[C@@H](CC(C)C)C(=O)[C@]1(CO1)C)NC(=O)[C@H]([C@@H](C)CC)N(C)C(=O)C [epoxomicin]
How it was run: as §1

[5] = compound: CCn1c(C(=O)N(C2CC2)C2CC2)cc2c3c(ncn3C)c(Nc3cc(C)n(C)n3)nc21
How it was run: as §1

[6] = compound: CCn1cc(-c2ccnc3[nH]c(-c4cccc(CN(C)C)c4)cc23)c(-c2ccc(NC(=O)N(C)C)cc2)n1
How it was run: as §1

[7] = compound: CN(C)CC(=O)Nc1ccc2[nH]c(=O)c3ccccc3c2c1
How it was run: as §1

[8] = compound: CN(CCOC1=CC=C(C=C1)C[C@H]2C(=O)NC(=O)S2)C3=CC=CC=N3 (racemic) [rosiglitazone]
How it was run: as §1

[9] = compound: CN1C2=C(C3=C1C(=O)N(N=C3)CC4=CC(=CC=C4)N)SC(=C2)S(=O)C
How it was run: as §1

[10] = compound: CN1CCC(CNc2ccc3ncc(-c4cccc(OC(F)(F)F)c4)n3n2)CC1
How it was run: as §1

Measured: log2 fold change

TIMM10B (UniProt Q9Y5J6)
UniProt Q9Y5J6, sequence (Q9Y5J6 whole entry, looked up): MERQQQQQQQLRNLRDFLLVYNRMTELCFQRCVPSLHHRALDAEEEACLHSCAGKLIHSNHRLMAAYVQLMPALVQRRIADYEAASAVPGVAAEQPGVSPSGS
inactive: [1] 0.033 | [2] -0.011 | [3] -0.064 | [4] 0.274 | [5] 0.115 | [6] -0.033 | [7] -0.12 | [8] -0.041 | [9] 0.063 | [10] 0.131

SNX3 (UniProt O60493)
UniProt O60493, sequence (O60493 whole entry, looked up): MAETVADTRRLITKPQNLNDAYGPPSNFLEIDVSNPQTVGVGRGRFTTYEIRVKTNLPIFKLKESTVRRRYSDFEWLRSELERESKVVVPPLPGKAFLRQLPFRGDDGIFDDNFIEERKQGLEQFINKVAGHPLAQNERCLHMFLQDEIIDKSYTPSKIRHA
inactive: [1] -0.071 | [2] -0.147 | [3] 0.107 | [4] -0.033 | [5] -0.176 | [6] 0.057 | [7] 0.077 | [8] 0.018 | [9] 0.116 | [10] -0.319

SMIM20 isoform 2 (UniProt Q8N5G0)
UniProt Q8N5G0, sequence (Q8N5G0 whole entry, looked up): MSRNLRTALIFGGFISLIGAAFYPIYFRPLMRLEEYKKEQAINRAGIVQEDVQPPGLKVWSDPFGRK
active: [4] 0.483
inactive: [1] 0.069 | [2] 0.048 | [3] -0.033 | [5] 0.038 | [6] -0.065 | [7] 0.007 | [8] 0.036 | [9] 0.051 | [10] 0.002

STIM1 (UniProt Q13586)
UniProt Q13586, sequence (Q13586 whole entry, looked up): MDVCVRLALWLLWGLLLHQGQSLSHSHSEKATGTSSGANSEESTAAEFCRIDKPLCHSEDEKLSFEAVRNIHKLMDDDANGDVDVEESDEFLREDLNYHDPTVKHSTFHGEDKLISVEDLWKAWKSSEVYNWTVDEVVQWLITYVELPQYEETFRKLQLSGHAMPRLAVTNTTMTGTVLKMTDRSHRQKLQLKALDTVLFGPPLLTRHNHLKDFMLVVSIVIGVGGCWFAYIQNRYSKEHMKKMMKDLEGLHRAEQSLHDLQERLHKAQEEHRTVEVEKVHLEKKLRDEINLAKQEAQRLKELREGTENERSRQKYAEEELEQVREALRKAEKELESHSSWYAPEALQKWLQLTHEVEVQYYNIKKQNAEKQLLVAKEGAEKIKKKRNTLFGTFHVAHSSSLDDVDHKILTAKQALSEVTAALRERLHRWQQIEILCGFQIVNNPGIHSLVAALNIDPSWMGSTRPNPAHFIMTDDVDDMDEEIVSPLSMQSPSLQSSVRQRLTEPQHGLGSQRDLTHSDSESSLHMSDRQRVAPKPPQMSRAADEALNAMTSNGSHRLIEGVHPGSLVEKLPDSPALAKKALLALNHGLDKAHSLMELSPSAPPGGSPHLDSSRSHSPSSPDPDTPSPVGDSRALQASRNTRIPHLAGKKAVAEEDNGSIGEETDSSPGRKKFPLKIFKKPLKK
inactive: [1] -0.116 | [2] -0.206 | [3] 0.025 | [4] 0.028 | [5] 0.004 | [6] 0.023 | [7] 0.007 | [8] 0.037 | [9] -0.047 | [10] -0.195

SNRPB2 (UniProt P08579)
UniProt P08579, sequence (P08579 whole entry, looked up): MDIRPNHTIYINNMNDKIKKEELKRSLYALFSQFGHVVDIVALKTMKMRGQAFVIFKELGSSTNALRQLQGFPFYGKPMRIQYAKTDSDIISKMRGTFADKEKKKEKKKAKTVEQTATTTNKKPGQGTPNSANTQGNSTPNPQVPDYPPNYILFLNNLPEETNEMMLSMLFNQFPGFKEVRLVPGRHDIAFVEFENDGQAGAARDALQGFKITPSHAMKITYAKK
inactive: [1] 0.176 | [2] 0.174 | [3] -0.069 | [4] -0.05 | [5] 0.025 | [6] 0.069 | [7] -0.063 | [8] -0.047 | [9] -0.008 | [10] 0.098

TBRG4 (UniProt Q969Z0)
UniProt Q969Z0, sequence (Q969Z0 whole entry, looked up): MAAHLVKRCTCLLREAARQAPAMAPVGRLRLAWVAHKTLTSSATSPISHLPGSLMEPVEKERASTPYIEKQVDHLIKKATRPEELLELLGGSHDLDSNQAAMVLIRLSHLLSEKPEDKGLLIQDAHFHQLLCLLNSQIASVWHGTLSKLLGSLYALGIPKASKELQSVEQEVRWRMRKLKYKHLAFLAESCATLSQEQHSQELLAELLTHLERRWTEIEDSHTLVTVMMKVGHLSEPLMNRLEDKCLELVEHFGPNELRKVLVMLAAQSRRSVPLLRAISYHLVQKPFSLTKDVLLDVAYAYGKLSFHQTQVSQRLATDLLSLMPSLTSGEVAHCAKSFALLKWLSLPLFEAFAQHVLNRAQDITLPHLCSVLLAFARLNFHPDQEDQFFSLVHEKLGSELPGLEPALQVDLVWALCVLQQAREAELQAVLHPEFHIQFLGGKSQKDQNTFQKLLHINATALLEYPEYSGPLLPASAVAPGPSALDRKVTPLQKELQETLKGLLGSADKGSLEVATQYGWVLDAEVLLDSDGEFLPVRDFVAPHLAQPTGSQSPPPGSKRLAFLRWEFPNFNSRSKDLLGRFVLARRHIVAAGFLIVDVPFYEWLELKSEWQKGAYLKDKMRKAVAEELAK
inactive: [1] -0.361 | [2] -0.583 | [3] -0.003 | [4] 0.12 | [5] -0.034 | [6] 0.009 | [7] 0.111 | [8] 0.073 | [9] 0.047
active: [10] -1.19

SQSTM1 (UniProt Q13501)
inactive: [1] -0.09 | [2] -0.204 | [3] 0.021 | [4] -0.056 | [5] 0.041 | [6] -0.112 | [7] 0.042 | [8] 0.012 | [9] 0.043 | [10] -0.022

ST6GAL1 (UniProt P15907)
UniProt P15907, sequence (P15907 whole entry, looked up): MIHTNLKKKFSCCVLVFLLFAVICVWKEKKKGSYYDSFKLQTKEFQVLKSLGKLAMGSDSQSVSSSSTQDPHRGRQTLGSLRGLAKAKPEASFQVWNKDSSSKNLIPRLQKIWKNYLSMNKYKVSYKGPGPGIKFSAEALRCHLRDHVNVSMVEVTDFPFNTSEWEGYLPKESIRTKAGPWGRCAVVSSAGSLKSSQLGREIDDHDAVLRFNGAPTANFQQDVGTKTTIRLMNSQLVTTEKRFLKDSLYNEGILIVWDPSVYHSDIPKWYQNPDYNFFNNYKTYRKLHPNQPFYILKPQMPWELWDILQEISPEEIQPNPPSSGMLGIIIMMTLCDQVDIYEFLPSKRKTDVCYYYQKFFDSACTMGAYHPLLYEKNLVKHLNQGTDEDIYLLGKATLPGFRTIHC
inactive: [2] -0.257 | [3] 0.003 | [4] -0.066 | [5] 0.019 | [6] 0.01 | [7] 0.041 | [8] 0.058 | [9] -0.057 | [10] -0.149
active: [1] -0.221

TBC1D5 isoform 2 (UniProt Q92609)
UniProt Q92609, sequence (Q92609 whole entry, looked up): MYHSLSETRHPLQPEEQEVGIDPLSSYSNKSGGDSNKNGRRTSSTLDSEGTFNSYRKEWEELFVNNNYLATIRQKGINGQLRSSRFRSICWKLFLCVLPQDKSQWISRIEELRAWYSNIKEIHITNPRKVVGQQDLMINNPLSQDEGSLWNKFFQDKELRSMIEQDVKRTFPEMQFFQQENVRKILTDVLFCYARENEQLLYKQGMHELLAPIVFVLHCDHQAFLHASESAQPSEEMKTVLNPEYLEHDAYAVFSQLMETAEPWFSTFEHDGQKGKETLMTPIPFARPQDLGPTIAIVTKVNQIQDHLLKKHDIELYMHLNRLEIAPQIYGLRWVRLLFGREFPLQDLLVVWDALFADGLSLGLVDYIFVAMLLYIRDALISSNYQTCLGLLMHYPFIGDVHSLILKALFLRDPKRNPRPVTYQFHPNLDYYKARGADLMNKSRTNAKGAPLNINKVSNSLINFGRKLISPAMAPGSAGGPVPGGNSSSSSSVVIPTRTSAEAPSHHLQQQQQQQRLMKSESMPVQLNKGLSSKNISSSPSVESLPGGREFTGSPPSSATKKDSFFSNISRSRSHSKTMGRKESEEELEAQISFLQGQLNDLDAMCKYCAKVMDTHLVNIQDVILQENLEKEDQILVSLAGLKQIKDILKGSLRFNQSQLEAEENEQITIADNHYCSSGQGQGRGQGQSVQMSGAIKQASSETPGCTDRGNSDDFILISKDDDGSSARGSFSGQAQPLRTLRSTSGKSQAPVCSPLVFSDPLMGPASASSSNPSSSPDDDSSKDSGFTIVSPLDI
inactive: [3] 0.113 | [4] 0.069 | [5] -0.076 | [6] -0.016 | [7] 0.039 | [8] 0.022 | [9] 0.021
active: [1] -0.397 | [2] -0.854 | [10] -0.375

THYN1 (UniProt Q9P016)
UniProt Q9P016, sequence (Q9P016 whole entry, looked up): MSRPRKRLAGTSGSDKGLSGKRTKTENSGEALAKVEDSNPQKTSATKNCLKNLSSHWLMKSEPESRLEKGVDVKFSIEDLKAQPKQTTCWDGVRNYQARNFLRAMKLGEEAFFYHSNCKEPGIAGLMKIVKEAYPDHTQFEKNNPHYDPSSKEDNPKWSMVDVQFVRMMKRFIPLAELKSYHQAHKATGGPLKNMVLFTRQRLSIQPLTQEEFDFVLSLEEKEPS
inactive: [1] 0.059 | [2] 0.09 | [3] 0.048 | [4] 0.016 | [5] 0.072 | [6] -0.04 | [7] -0.004 | [8] 0.001 | [9] -0.09 | [10] 0.09

STX17 (UniProt P56962)
UniProt P56962, sequence (P56962 whole entry, looked up): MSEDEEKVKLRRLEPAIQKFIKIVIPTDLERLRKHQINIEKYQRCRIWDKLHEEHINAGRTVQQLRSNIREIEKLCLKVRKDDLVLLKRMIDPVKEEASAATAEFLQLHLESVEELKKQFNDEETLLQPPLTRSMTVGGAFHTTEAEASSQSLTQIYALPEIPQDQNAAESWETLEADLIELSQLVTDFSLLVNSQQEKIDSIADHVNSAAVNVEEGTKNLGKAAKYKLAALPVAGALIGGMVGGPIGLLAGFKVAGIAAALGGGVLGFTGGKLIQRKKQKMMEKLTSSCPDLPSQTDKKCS
inactive: [1] -0.273 | [3] -0.06 | [4] 0.062 | [5] -0.067 | [6] 0.011 | [7] -0.02 | [8] 0.089 | [9] -0.126 | [10] -0.278
active: [2] -0.357

TGFBRAP1 (UniProt Q8WUH2)
UniProt Q8WUH2, sequence (Q8WUH2 whole entry, looked up): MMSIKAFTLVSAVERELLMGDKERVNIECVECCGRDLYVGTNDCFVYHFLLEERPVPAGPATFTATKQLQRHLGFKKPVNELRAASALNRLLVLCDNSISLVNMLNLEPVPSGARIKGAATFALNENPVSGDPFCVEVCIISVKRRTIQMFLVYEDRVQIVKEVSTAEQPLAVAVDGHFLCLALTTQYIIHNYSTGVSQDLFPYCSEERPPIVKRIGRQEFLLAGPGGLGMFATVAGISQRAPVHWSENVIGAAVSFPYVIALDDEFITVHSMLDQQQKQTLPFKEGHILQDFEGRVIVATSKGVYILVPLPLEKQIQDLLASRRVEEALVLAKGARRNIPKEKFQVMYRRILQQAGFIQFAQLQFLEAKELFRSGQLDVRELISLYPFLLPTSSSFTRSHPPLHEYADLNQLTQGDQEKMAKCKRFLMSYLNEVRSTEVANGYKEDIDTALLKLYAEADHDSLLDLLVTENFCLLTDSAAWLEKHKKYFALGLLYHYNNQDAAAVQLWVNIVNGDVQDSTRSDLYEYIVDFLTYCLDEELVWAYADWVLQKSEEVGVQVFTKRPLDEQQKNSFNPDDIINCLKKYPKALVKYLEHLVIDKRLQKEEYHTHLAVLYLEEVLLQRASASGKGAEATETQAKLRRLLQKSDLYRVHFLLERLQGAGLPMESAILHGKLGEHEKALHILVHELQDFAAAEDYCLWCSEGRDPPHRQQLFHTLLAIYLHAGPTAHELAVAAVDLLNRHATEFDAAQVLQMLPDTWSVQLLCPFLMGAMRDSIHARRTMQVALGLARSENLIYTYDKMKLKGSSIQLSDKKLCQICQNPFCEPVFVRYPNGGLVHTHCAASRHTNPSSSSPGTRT
inactive: [1] -0.098 | [2] -0.253 | [3] 0.128 | [4] 0.048 | [5] -0.038 | [6] -0.059 | [7] 0.11 | [8] 0.097 | [9] 0.195 | [10] 0.011

TIMM13 (UniProt Q9Y5L4)
UniProt Q9Y5L4, sequence (Q9Y5L4 whole entry, looked up): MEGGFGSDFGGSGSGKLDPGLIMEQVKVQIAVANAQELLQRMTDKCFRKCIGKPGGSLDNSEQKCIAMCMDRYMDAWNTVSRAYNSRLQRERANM
inactive: [1] 0.019 | [2] -0.048 | [3] 0.027 | [4] 0.213 | [5] 0.024 | [6] 0 | [7] -0.032 | [8] 0.029 | [9] -0.094 | [10] 0.237

SPAST (UniProt Q9UBP0)
inactive: [1] -0.128 | [2] -0.242 | [3] 0.107 | [4] 0.021 | [5] -0.077 | [6] 0.035 | [7] 0.079 | [8] 0.048 | [9] -0.046 | [10] -0.043

SUPT5H (UniProt O00267)
inactive: [1] -0.018 | [3] 0.084 | [4] 0.062 | [5] -0.054 | [6] -0.065 | [7] 0.056 | [8] 0.057 | [9] -0.056 | [10] -0.117
active: [2] -0.224
